From PubChem BioAssay
Active and inactive are the calls of the source.

Columns and labels:
[1] = E. coli DRC41 culture turbidity changes, primary screen, E. coli filamentation inducer project, strain DRC41, OD650, 48 h (AID 1152);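 note: E. coli MC1000 strain DRC41 lacking acrAB efflux pump and sulA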; conditions: E. coli DRC41 (acrAB sulA), higher = more signal, called active from +8 up or from −8 down
[2] = small-molecule binders of probe aLefty1, primary screen, biochemical, small-molecule microarray, 635/667 nm fluorescence (AID 1153); conditions: higher = more signal;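 note: score merges spot fluorescence with signal-to-noise ratio from the scanned slide images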
[3] = PSAC antagonists in infected red cells, primary screen, cell-based, P. falciparum Indochina, OD700, 1 h (AID 1154); conditions: P. falciparum Indochina infected RBC osmotic lysis, higher = more signal, called active from +8 up or from −8 down
[4] = PSAC antagonists in infected red cells, primary screen, cell-based, P. falciparum Indochina, OD700, 2 h (AID 1155);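 note: lysis reports solute entry through the parasite surface anion channel PSAC; channel blockers reduce lysis of infected cells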; conditions: P. falciparum Indochina infected erythrocytes, osmotic lysis OD700; higher = more signal, called active from +8 up or from −8 down
[5] = osmotic lysis modulators in infected erythrocytes, primary screen, PSAC antagonist project, cell-based, P. falciparum Indochina, OD700, 3 h (AID 1156); conditions: higher = more signal, called active from +8 up or from −8 down
[6] = PSAC antagonists in infected red cells, primary screen, cell-based, P. falciparum Indochina, OD700, 18 h (AID 1157); conditions: P. falciparum Indochina infected erythrocytes, osmotic lysis OD700, 18 h; higher = more signal, called active from +8 up or from −8 down
[7] = modulators of S6 phosphorylation in cells, primary screen, cell-based, A549, cytoblot, luminescence, serum-stimulated (AID 1158); conditions: A549 phospho-S6 cytoblot, 5 h, higher = more signal;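 note: serum-stimulated A549 lung adenocarcinoma cells; signal is phosphorylated S6 detected by cytoblot immunostaining with HRP secondary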
[8] = biological target: NADPH oxidase 2 (Homo sapiens) (UniProt P04839); experiment: NOX2-dependent H2O2 signal modulators, primary screen, NOX inhibitor project, cell-based, HEK293-NOX2, PMA-stimulated, Amplex Red fluorescence (AID 1159); conditions: 45 min, higher = more signal, called active from +8 up or from −8 down; note: test concentration not given here
[9] = biological target: NADPH oxidase 4 (Homo sapiens) (UniProt Q9NPH5); experiment: NOX4-dependent H2O2 signal modulators, primary screen, NOX inhibitor project, cell-based, HEK293-NOX4, tetracycline-induced, Amplex Red fluorescence (AID 1160); conditions: 45 min, higher = more signal, called active from +8 up or from −8 down
[10] = biological target: NADPH oxidase 5 (Homo sapiens) (UniProt Q96PH1); experiment: NOX5-dependent H2O2 signal modulators, primary screen, NOX inhibitor project, cell-based, HEK293-NOX5, Amplex Red fluorescence (AID 1161); conditions: HEK293-NOX5, ionomycin, 45 min, higher = more signal
[11] = A549 cell viability effects, profiling panel, calcein-AM fluorescence, 48 h, basal (AID 1162); conditions: higher = more signal; note: test concentration not given here
[12] = adipocyte viability effects, profiling panel, cell-based, 3T3-L1 adipocytes, calcein-AM fluorescence, 48 h, basal (AID 1163); conditions: 3T3-L1 adipocytes viability, higher = more signal; note: test concentration not given here
[13] = HepG2 cell viability effects, profiling panel, calcein-AM fluorescence, 48 h, basal (AID 1164); conditions: higher = more signal; note: test concentration not given here
[14] = MM1S cell viability effects, profiling panel, calcein-AM fluorescence, 48 h, basal (AID 1165); conditions: higher = more signal;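 note: viability of MM1S multiple myeloma cells under basal unstimulated conditions; test concentration not given here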
[15] = basal RPMI8226 viability, no added stimulus, profiling panel, cell-based, calcein-AM fluorescence, 48 h, PK04 Diversity Set (AID 1166); conditions: RPMI8226 myeloma viability, higher = more signal;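 note: cells grown under basal conditions without added stimulus; test concentration not given here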
[16] = basal HepG2 mitochondrial membrane potential changes, profiling panel, cell-based, JC-1 fluorescence, 24 h, 100 nL compound (AID 1167); conditions: higher = more signal; note: test concentration not given here
[17] = basal 3T3-L1 adipocyte mitochondrial potential changes, profiling panel, cell-based, JC-1 fluorescence, 3T3-L1 adipocytes, 24 h, 100 nL compound (AID 1168); conditions: JC-1 mitochondrial fluorescence, higher = more signal, called active from +8 up or from −8 down; note: test concentration not given here
[18] = basal RPMI8226 mitochondrial membrane potential changes, profiling panel, cell-based, JC-1 fluorescence, 24 h, 100 nL compound (AID 1169); conditions: RPMI8226 myeloma, JC-1 mitochondrial potential fluorescence, higher = more signal; note: test concentration not given here
[19] = basal MM1S mitochondrial membrane potential changes, profiling panel, cell-based, JC-1 fluorescence, 24 h, 100 nL compound (AID 1170); conditions: higher = more signal; note: test concentration not given here
[20] = A549 lung cancer cell viability effects, profiling panel, resazurin fluorescence, 24 h, PK04 Diversity Set (AID 1171); conditions: higher = more signal, called active from +8 up or from −8 down; note: test concentration not given here

Chain of NADPH oxidase 2 (Homo sapiens) (P04839 whole entry, looked up): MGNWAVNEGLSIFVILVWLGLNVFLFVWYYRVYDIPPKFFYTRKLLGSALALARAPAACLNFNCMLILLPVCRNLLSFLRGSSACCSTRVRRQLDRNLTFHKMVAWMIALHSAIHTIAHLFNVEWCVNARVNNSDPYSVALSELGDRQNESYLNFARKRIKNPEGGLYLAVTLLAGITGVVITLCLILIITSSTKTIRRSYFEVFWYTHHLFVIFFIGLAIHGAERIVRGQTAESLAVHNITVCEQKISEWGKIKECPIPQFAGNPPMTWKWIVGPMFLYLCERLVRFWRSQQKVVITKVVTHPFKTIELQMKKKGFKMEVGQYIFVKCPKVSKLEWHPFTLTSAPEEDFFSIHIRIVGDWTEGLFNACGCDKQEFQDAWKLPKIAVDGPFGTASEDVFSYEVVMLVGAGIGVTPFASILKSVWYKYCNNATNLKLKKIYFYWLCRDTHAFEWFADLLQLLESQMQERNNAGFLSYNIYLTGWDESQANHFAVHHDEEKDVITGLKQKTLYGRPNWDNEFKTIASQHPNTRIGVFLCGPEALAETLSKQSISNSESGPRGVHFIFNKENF
Chain of NADPH oxidase 5 (Homo sapiens) (Q96PH1 whole entry, looked up): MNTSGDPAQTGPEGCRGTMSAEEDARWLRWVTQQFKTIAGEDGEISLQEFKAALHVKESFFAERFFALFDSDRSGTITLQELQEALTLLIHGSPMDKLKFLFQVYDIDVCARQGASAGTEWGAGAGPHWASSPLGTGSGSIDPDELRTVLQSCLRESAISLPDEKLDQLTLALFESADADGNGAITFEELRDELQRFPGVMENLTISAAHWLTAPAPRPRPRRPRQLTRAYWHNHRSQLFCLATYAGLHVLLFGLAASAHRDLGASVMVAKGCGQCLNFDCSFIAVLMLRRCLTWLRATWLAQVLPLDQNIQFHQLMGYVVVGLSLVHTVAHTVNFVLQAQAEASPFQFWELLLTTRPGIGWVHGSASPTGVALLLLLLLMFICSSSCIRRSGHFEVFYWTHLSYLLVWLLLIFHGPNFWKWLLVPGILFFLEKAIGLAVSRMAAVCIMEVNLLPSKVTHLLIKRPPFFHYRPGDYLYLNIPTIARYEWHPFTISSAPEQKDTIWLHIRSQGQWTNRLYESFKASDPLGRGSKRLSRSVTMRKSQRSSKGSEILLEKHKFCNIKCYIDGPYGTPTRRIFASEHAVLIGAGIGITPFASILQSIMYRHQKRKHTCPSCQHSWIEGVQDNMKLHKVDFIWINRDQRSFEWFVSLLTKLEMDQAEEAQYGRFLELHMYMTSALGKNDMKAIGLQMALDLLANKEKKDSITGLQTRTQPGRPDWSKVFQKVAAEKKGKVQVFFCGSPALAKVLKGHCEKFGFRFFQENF
Chain of NADPH oxidase 4 (Homo sapiens) (Q9NPH5 whole entry, looked up): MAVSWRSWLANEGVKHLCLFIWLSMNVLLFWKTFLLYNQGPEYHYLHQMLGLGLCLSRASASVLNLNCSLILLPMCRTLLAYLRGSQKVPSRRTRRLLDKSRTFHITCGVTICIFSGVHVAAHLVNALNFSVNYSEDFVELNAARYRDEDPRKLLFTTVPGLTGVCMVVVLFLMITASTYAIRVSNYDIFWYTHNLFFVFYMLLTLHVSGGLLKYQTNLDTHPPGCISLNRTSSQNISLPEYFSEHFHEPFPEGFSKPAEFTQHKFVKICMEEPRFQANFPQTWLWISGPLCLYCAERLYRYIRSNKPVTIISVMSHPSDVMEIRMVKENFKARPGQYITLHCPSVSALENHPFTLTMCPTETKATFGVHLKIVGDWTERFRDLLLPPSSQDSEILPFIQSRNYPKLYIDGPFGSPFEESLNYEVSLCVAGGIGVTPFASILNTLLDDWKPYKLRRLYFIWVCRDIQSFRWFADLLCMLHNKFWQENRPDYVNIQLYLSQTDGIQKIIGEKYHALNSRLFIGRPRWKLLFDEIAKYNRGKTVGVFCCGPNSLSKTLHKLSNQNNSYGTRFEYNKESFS

Structure (SMILES)	z-score [1]	composite z-score [2]	z-score [3]	z-score [4]	z-score [5]	z-score [6]	z-score [7]	z-score [8]	z-score [9]	z-score [10]	z-score [11]	z-score [12]	z-score [13]	z-score [14]	z-score [15]	z-score [16]	z-score [17]	z-score [18]	z-score [19]	z-score [20]
CON=C(C)CCN1CCc2nc(-c3ccccc3)c(-c3ccccc3)cc2C1	-0.944 (inactive)	-0.0303	3.74 (inactive)	1.17 (inactive)	1.69 (inactive)	0.808 (inactive)	-0.0181	-6.35 (inactive)	-2.6 (inactive)	-6.68	-0.119	0.728	0.0133	-2.98	-1.5	1.03	-0.144 (inactive)	-0.0566	0.446	1.73 (inactive)
CCN1C(=O)[C@H]2[C@H]3[C@H](O)[C@H](O)CC(=NNC(=O)OCc4ccccc4)[C@H]3CC[C@H]2C1=O	-1.89 (inactive)	0.0931	1.26 (inactive)	0.322 (inactive)	0.364 (inactive)	0.0338 (inactive)	-0.18	0.92 (inactive)	0.424 (inactive)	0.0659	-0.365	0.888	-0.0764	-1.59	0.507	-0.559	-0.978 (inactive)	0.083	0.409	-0.218 (inactive)
CCOC(=O)CCN1C(=O)[C@H]2[C@H]3[C@H](O)[C@H](O)CC(=NOCC=C(C)CCC=C(C)C)[C@@H]3CC[C@H]2C1=O	-0.879 (inactive)	-0.193	0.0845 (inactive)	0.278 (inactive)	-0.931 (inactive)	-0.014 (inactive)	0.233	-0.737 (inactive)	0.511 (inactive)	-0.0503	-0.0606	-0.218	-0.124	0.232	-0.0685	-0.651	-0.204 (inactive)	-0.225	-0.251	-0.23 (inactive)
CCN1C(=O)[C@H]2[C@H]3[C@H](O)[C@H](O)CC(=NOC(C)CN4CCCc5nc(C)c(C)cc54)[C@@H]3CC[C@H]2C1=O (stereo not given in full)	0.223 (inactive)	0.603	1.25 (inactive)	0.59 (inactive)	-0.121 (inactive)	0.588 (inactive)	-0.461	-1 (inactive)	-0.772 (inactive)	-0.298	0.355	-0.769	-0.283	-1.78	-0.99	0.128	-0.886 (inactive)	0.534	-0.902	-0.696 (inactive)
CC(CCN1CCCc2nc(C)c(C)cc21)=NO[C@H](C)c1cn([C@H](CO)Cc2ccccc2)nn1	0.115 (inactive)	0.0402	5.14 (inactive)	0.985 (inactive)	2.45 (inactive)	0.638 (inactive)	-0.0039	-0.443 (inactive)	-0.076 (inactive)	0.863	-0.385	0.849	-0.456	-0.0916	-1.88	0.0197	-2.16 (inactive)	0.136	0.859	-0.254 (inactive)
CC(=O)OC[C@H]1O[C@H](CCON=C(C)C)C=C[C@@H]1OC(C)=O	-1.66 (inactive)	-0.0412	0.158 (inactive)	0.328 (inactive)	-0.599 (inactive)	0.196 (inactive)	-0.71	0.0813 (inactive)	0.151 (inactive)	-0.227	0.191	0.0363	-0.0004	-0.719	-1.12	-0.331	-0.681 (inactive)	0.636	-0.57	-0.426 (inactive)
COC(=O)[C@H](C)NC(=O)CCC1CC(OC(=O)NCCc2ccc(F)cc2)CC2(CCCC(COC(=O)NCc3ccccc3)O2)O1 (stereo not given in full)	-1.03 (inactive)	0.0367	-0.622 (inactive)	-0.694 (inactive)	-0.384 (inactive)	-0.268 (inactive)	0.788	0.0624 (inactive)	-0.0206 (inactive)	0.519	-0.101	-0.0012	0.601	0.756	-0.484	0.995	0.553 (inactive)	0.265	-0.579	0.896 (inactive)
CC(=O)OC[C@H]1O[C@@H](ON=C(C)CCC(=O)OC[C@H]2O[C@H](C#Cc3ccccc3)C=C[C@@H]2Oc2ccc(C)cc2)[C@H](OC(C)=O)[C@@H](OC(C)=O)[C@@H]1OC(C)=O	-0.446 (inactive)	-0.265	2.56 (inactive)	1.11 (inactive)	0.63 (inactive)	0.612 (inactive)	-0.635	1.04 (inactive)	1.2 (inactive)	1.38	0.16	0.57	-0.325	0.0628	-0.062	0.632	-1.55 (inactive)	0.393	0.69	0.221 (inactive)
O=C1[C@H]2[C@H]3[C@H](O)[C@H](O)CC(=NOCc4ccccc4)[C@@H]3CC[C@H]2C(=O)N1c1cccc(Oc2ccccc2)c1	1.16 (inactive)	0.082	2.88 (inactive)	1.72 (inactive)	1.19 (inactive)	0.845 (inactive)	-0.116	-1.11 (inactive)	0.735 (inactive)	-1.18	0.794	-0.746	-0.505	0.213	0.3	-0.231	-0.145 (inactive)	0.542	-1.68	-0.227 (inactive)
